In paper PMC11006913 one finds binding signal data, which are given here for 13 sequences.

Changes are numbered by the printed parent chain.

What all share (assay): PBM; 200 nM protein, PBS
Common to all, as to conditions: dsDNA, one strand shown

One experiment concerns the target VAX1 (Homo sapiens, UniProt Q5SQQ9 86-172).
For experiment [1], the target named is HOXA2 (Homo sapiens, UniProt O43364 129-215, Y150S).
Experiment [2] deals with HOXA2 (Homo sapiens, UniProt O43364 129-215).
For experiment [3], the target named is T1, VENTX (Homo sapiens, UniProt O95231 78-163).
T1 sequence: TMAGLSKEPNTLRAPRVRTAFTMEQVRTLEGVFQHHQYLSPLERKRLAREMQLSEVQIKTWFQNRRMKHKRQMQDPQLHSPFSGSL

The target of experiment [4] is T2, VENTX (Homo sapiens, UniProt O95231 78-163, Y115F).
T2 sequence: T1 sequence with Y38F

Experiment [5] addresses T3, PAX4 (Homo sapiens, UniProt O43316 9-242, R200K).
T3 sequence: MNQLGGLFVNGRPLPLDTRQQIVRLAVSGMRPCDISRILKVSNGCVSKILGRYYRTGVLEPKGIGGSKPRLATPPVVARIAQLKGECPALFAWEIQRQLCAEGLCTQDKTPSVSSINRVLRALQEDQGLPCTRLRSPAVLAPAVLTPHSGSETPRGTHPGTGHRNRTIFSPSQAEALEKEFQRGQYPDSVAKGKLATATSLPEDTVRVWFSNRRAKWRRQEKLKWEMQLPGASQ

Experiment [6] has as its target T4, PAX4 (Homo sapiens, UniProt O43316 9-242).
T4 sequence: T3 sequence with K192R

The target in experiment [7] is T5, PAX4 (Homo sapiens, UniProt O43316 9-242, R200Q).
T5 sequence: T3 sequence with K192Q

Experiment [8] addresses T6, PAX4 (Homo sapiens, UniProt O43316 9-242, F177V).
T6 sequence: T3 sequence with F169V, K192R

Experiment [9] deals with T7, PAX4 (Homo sapiens, UniProt O43316 9-242, F177Y).
T7 sequence: T3 sequence with F169Y, K192R

Experiment [10] concerns the target T8, PAX4 (Homo sapiens, UniProt O43316 9-242, R227W).
T8 sequence: T3 sequence with K192R, R219W

Experiment [11] concerns the target HOXB9 (Homo sapiens, UniProt P17482 171-250, T197M).
In another experiment the target is HOXC10 (Homo sapiens, UniProt Q9NYD6 254-340, K271E).
The target of experiment [12] is HOXC9 (Homo sapiens, UniProt P31274 178-260, K195R).
Experiment [13] concerns the target HOXC9 (Homo sapiens, UniProt P31274 178-260, R193K).
Experiment [14] has as its target HOXB9 (Homo sapiens, UniProt P17482 171-250, R186Q).
The target of experiment [15] is HOXC9 (Homo sapiens, UniProt P31274 178-260, R222W).
In experiment [16] the target is HOXB9 (Homo sapiens, UniProt P17482 171-250).
Chain of HOXB9 (Homo sapiens, UniProt P17482 171-250) (P17482 171-250): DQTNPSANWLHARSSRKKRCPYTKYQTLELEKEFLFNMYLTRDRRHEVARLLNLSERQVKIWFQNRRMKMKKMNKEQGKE

Chain of HOXA2 (Homo sapiens, UniProt O43364 129-215) (O43364 129-215): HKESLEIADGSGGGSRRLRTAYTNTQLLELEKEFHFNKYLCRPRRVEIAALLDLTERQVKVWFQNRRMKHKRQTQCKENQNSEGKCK
Chain of HOXB9 (Homo sapiens, UniProt P17482 171-250, T197M) (P17482 171-250 T197M): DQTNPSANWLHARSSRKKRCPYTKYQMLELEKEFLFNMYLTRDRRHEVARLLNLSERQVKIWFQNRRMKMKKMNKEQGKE
Chain of VAX1 (Q5SQQ9 86-172): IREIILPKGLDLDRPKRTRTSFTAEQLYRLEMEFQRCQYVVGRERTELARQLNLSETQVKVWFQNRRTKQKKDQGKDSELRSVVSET
Chain of HOXA2 (Homo sapiens, UniProt O43364 129-215, Y150S) (O43364 129-215 Y150S): as the sequence (O43364 129-215) above, with Y22S counted along it
Chain of HOXC10 (Q9NYD6 254-340 K271E): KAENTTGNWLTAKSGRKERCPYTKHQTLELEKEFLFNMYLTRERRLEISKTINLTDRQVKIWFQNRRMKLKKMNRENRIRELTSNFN
Chain of HOXB9 (Homo sapiens, UniProt P17482 171-250, R186Q) (P17482 171-250 R186Q): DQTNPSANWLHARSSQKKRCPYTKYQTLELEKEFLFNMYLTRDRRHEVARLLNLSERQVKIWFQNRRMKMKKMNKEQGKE
Chain of HOXC9 (Homo sapiens, UniProt P31274 178-260, R193K) (P31274 178-260 R193K): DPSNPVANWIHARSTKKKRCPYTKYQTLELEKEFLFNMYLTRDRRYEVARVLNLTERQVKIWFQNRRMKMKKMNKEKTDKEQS
Chain of HOXC9 (Homo sapiens, UniProt P31274 178-260, K195R) (P31274 178-260 K195R): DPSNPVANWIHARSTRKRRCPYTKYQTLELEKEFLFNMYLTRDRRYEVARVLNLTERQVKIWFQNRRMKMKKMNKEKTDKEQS
Chain of HOXC9 (Homo sapiens, UniProt P31274 178-260, R222W) (P31274 178-260 R222W): as the sequence (P31274 178-260 R193K) above, with K16R, R45W counted along it

For the sequence CTCAATTA, the binding signal with VAX1 was 12.9 upbm affinity estimate (log intensity, higher = more binding, comparable within an allelic series); in the experiment with HOXA2 [1] it was 10.8 upbm affinity estimate (log intensity, higher = more binding, comparable within an allelic series); with HOXA2 [2], 12.1 upbm affinity estimate (log intensity, higher = more binding, comparable within an allelic series).

CCAGGTCC: the binding signal was 8.06 upbm affinity estimate (log intensity, higher = more binding, comparable within an allelic series) with VENTX [3]; 7.95 upbm affinity estimate (log intensity, higher = more binding, comparable within an allelic series) in the experiment with VENTX [4]; 10.5 upbm affinity estimate (log intensity, higher = more binding, comparable within an allelic series) in the experiment with HOXA2 [1]; 7.25 upbm affinity estimate (log intensity, higher = more binding, comparable within an allelic series) with HOXA2 [2].

Take GGCAGGCC: the binding signal with PAX4 [5] is 9.11 upbm affinity estimate (log intensity, higher = more binding, comparable within an allelic series); with PAX4 [6], 9.17 upbm affinity estimate (log intensity, higher = more binding, comparable within an allelic series); in the experiment with PAX4 [7], 9.21 upbm affinity estimate (log intensity, higher = more binding, comparable within an allelic series); with PAX4 [8], 9.13 upbm affinity estimate (log intensity, higher = more binding, comparable within an allelic series); with PAX4 [9], 9.09 upbm affinity estimate (log intensity, higher = more binding, comparable within an allelic series); in the experiment with PAX4 [10], 9.12 upbm affinity estimate (log intensity, higher = more binding, comparable within an allelic series).

For TAATTAGA, the binding signal was 10.1 upbm affinity estimate (log intensity, higher = more binding, comparable within an allelic series) in the experiment with HOXB9 [11]; 13 upbm affinity estimate (log intensity, higher = more binding, comparable within an allelic series) in the experiment with VENTX [3]; 12.2 upbm affinity estimate (log intensity, higher = more binding, comparable within an allelic series) in the experiment with PAX4 [5]; 12.4 upbm affinity estimate (log intensity, higher = more binding, comparable within an allelic series) with VENTX [4]; 12.8 upbm affinity estimate (log intensity, higher = more binding, comparable within an allelic series) with PAX4 [6]; 12.7 upbm affinity estimate (log intensity, higher = more binding, comparable within an allelic series) in the experiment with PAX4 [7]. Also, the binding signal is 11 upbm affinity estimate (log intensity, higher = more binding, comparable within an allelic series) in the experiment with PAX4 [8]; 11.8 upbm affinity estimate (log intensity, higher = more binding, comparable within an allelic series) with HOXC10; 11.5 upbm affinity estimate (log intensity, higher = more binding, comparable within an allelic series) with PAX4 [9]; 13.8 upbm affinity estimate (log intensity, higher = more binding, comparable within an allelic series) with VAX1; 11.5 upbm affinity estimate (log intensity, higher = more binding, comparable within an allelic series) with PAX4 [10]; 11 upbm affinity estimate (log intensity, higher = more binding, comparable within an allelic series) with HOXA2 [1]. Also, the binding signal with HOXA2 [2] is 13.1 upbm affinity estimate (log intensity, higher = more binding, comparable within an allelic series).

Consider GTAATTGA, for which the binding signal in the experiment with VAX1 was 12.8 upbm affinity estimate (log intensity, higher = more binding, comparable within an allelic series); in the experiment with HOXA2 [1], 10.7 upbm affinity estimate (log intensity, higher = more binding, comparable within an allelic series); in the experiment with HOXA2 [2], 12.1 upbm affinity estimate (log intensity, higher = more binding, comparable within an allelic series).

As to CAATTACC, the binding signal was 11.5 upbm affinity estimate (log intensity, higher = more binding, comparable within an allelic series) with VENTX [4] and 12.8 upbm affinity estimate (log intensity, higher = more binding, comparable within an allelic series) with VAX1.

Turning to AATTAGTC, the binding signal with PAX4 [5] was 11.7 upbm affinity estimate (log intensity, higher = more binding, comparable within an allelic series); with PAX4 [6] it was 12.2 upbm affinity estimate (log intensity, higher = more binding, comparable within an allelic series); with PAX4 [7] it was 12.1 upbm affinity estimate (log intensity, higher = more binding, comparable within an allelic series); with PAX4 [8], 10.4 upbm affinity estimate (log intensity, higher = more binding, comparable within an allelic series); with PAX4 [9] it was 10.8 upbm affinity estimate (log intensity, higher = more binding, comparable within an allelic series); with PAX4 [10], 10.9 upbm affinity estimate (log intensity, higher = more binding, comparable within an allelic series).

For CCCCGGCG, the binding signal with HOXC10 is 10 upbm affinity estimate (log intensity, higher = more binding, comparable within an allelic series).

In the case of CAATTAAC, the binding signal was 9.98 upbm affinity estimate (log intensity, higher = more binding, comparable within an allelic series) with HOXB9 [11]; 12.5 upbm affinity estimate (log intensity, higher = more binding, comparable within an allelic series) with HOXC9 [12]; 12.8 upbm affinity estimate (log intensity, higher = more binding, comparable within an allelic series) in the experiment with VENTX [3]; 11.5 upbm affinity estimate (log intensity, higher = more binding, comparable within an allelic series) in the experiment with PAX4 [5]; 11.9 upbm affinity estimate (log intensity, higher = more binding, comparable within an allelic series) in the experiment with VENTX [4]; 12.1 upbm affinity estimate (log intensity, higher = more binding, comparable within an allelic series) with PAX4 [6]. In addition, the binding signal was 12 upbm affinity estimate (log intensity, higher = more binding, comparable within an allelic series) with PAX4 [7]; 12.5 upbm affinity estimate (log intensity, higher = more binding, comparable within an allelic series) in the experiment with HOXC9 [13]; 10.6 upbm affinity estimate (log intensity, higher = more binding, comparable within an allelic series) in the experiment with PAX4 [8]; 11.8 upbm affinity estimate (log intensity, higher = more binding, comparable within an allelic series) in the experiment with HOXC10; 10.9 upbm affinity estimate (log intensity, higher = more binding, comparable within an allelic series) in the experiment with PAX4 [9]; 13 upbm affinity estimate (log intensity, higher = more binding, comparable within an allelic series) with VAX1. The binding signal with HOXB9 [14] is 11.4 upbm affinity estimate (log intensity, higher = more binding, comparable within an allelic series); with HOXC9 [15], 10.9 upbm affinity estimate (log intensity, higher = more binding, comparable within an allelic series); in the experiment with PAX4 [10], 10.8 upbm affinity estimate (log intensity, higher = more binding, comparable within an allelic series); with HOXA2 [1] it was 10.8 upbm affinity estimate (log intensity, higher = more binding, comparable within an allelic series); with HOXA2 [2], 12.3 upbm affinity estimate (log intensity, higher = more binding, comparable within an allelic series).

On to CTAATTAC, for which the binding signal with HOXB9 [11] is 10.1 upbm affinity estimate (log intensity, higher = more binding, comparable within an allelic series); with VENTX [3] it was 13.2 upbm affinity estimate (log intensity, higher = more binding, comparable within an allelic series); with PAX4 [5] it was 12 upbm affinity estimate (log intensity, higher = more binding, comparable within an allelic series); with VENTX [4] it was 12.7 upbm affinity estimate (log intensity, higher = more binding, comparable within an allelic series); with PAX4 [6], 12.5 upbm affinity estimate (log intensity, higher = more binding, comparable within an allelic series); with PAX4 [7], 12.3 upbm affinity estimate (log intensity, higher = more binding, comparable within an allelic series). Besides, the binding signal with PAX4 [8] is 10.6 upbm affinity estimate (log intensity, higher = more binding, comparable within an allelic series); with HOXC10, 12 upbm affinity estimate (log intensity, higher = more binding, comparable within an allelic series); with PAX4 [9], 11.1 upbm affinity estimate (log intensity, higher = more binding, comparable within an allelic series); in the experiment with VAX1, 14 upbm affinity estimate (log intensity, higher = more binding, comparable within an allelic series); with PAX4 [10], 11.1 upbm affinity estimate (log intensity, higher = more binding, comparable within an allelic series); in the experiment with HOXA2 [1] it was 10.9 upbm affinity estimate (log intensity, higher = more binding, comparable within an allelic series). Further, in the experiment with HOXA2 [2], the binding signal was 13.4 upbm affinity estimate (log intensity, higher = more binding, comparable within an allelic series).

On to CTAATTAG, for which the binding signal in the experiment with VENTX [3] is 13.5 upbm affinity estimate (log intensity, higher = more binding, comparable within an allelic series); with PAX4 [5] it was 12.5 upbm affinity estimate (log intensity, higher = more binding, comparable within an allelic series); with VENTX [4] it was 12.8 upbm affinity estimate (log intensity, higher = more binding, comparable within an allelic series); with PAX4 [6], 13 upbm affinity estimate (log intensity, higher = more binding, comparable within an allelic series); in the experiment with PAX4 [7], 13.1 upbm affinity estimate (log intensity, higher = more binding, comparable within an allelic series); with PAX4 [8], 11.2 upbm affinity estimate (log intensity, higher = more binding, comparable within an allelic series). Also, the binding signal with PAX4 [9] is 11.8 upbm affinity estimate (log intensity, higher = more binding, comparable within an allelic series); in the experiment with VAX1 it was 14.1 upbm affinity estimate (log intensity, higher = more binding, comparable within an allelic series); with PAX4 [10] it was 11.7 upbm affinity estimate (log intensity, higher = more binding, comparable within an allelic series); with HOXA2 [1] it was 10.9 upbm affinity estimate (log intensity, higher = more binding, comparable within an allelic series); in the experiment with HOXA2 [2] it was 13.4 upbm affinity estimate (log intensity, higher = more binding, comparable within an allelic series).

In the case of ACAATTAA, the binding signal with HOXB9 [11] was 10.1 upbm affinity estimate (log intensity, higher = more binding, comparable within an allelic series); in the experiment with HOXC9 [12] it was 12.5 upbm affinity estimate (log intensity, higher = more binding, comparable within an allelic series); with VENTX [4] it was 11.5 upbm affinity estimate (log intensity, higher = more binding, comparable within an allelic series); with HOXB9 [16] it was 11.8 upbm affinity estimate (log intensity, higher = more binding, comparable within an allelic series); in the experiment with PAX4 [7], 11.8 upbm affinity estimate (log intensity, higher = more binding, comparable within an allelic series); with HOXC9 [13], 12.5 upbm affinity estimate (log intensity, higher = more binding, comparable within an allelic series). Also, the binding signal in the experiment with HOXC10 was 12 upbm affinity estimate (log intensity, higher = more binding, comparable within an allelic series); with HOXB9 [14] it was 11.6 upbm affinity estimate (log intensity, higher = more binding, comparable within an allelic series); with HOXC9 [15], 11 upbm affinity estimate (log intensity, higher = more binding, comparable within an allelic series).

For ACCAATTA, the binding signal in the experiment with HOXB9 [11] is 9.73 upbm affinity estimate (log intensity, higher = more binding, comparable within an allelic series); with VENTX [3], 12.8 upbm affinity estimate (log intensity, higher = more binding, comparable within an allelic series); with PAX4 [5], 11.6 upbm affinity estimate (log intensity, higher = more binding, comparable within an allelic series); with VENTX [4], 11.8 upbm affinity estimate (log intensity, higher = more binding, comparable within an allelic series); in the experiment with PAX4 [6] it was 12.2 upbm affinity estimate (log intensity, higher = more binding, comparable within an allelic series); with HOXB9 [16] it was 11.1 upbm affinity estimate (log intensity, higher = more binding, comparable within an allelic series). Besides, the binding signal with PAX4 [7] was 12.1 upbm affinity estimate (log intensity, higher = more binding, comparable within an allelic series); with PAX4 [8], 10.5 upbm affinity estimate (log intensity, higher = more binding, comparable within an allelic series); in the experiment with PAX4 [9], 10.8 upbm affinity estimate (log intensity, higher = more binding, comparable within an allelic series); in the experiment with VAX1, 12.8 upbm affinity estimate (log intensity, higher = more binding, comparable within an allelic series); with HOXB9 [14], 10.9 upbm affinity estimate (log intensity, higher = more binding, comparable within an allelic series); with PAX4 [10], 10.8 upbm affinity estimate (log intensity, higher = more binding, comparable within an allelic series). Besides, the binding signal in the experiment with HOXA2 [1] was 10.9 upbm affinity estimate (log intensity, higher = more binding, comparable within an allelic series); in the experiment with HOXA2 [2], 12.1 upbm affinity estimate (log intensity, higher = more binding, comparable within an allelic series).
